Screens as filed in PubChem.
Hits are enriched below; roughly 6.9% of the tested compounds scored in any of these assays.
PLK1 PBD inh: qHTS for Inhibitors of PLK1-PDB (polo-like kinase 1 - polo-box domain): Primary Screen | Serine/threonine-protein kinase PLK1 (Homo sapiens), P53350 | Plk1 PBD binding of FITC phosphopeptide, fluorescence polarization | Potency, µM, hits mostly inhibitors | hit rate 2.8% among 360,000 | AID 720504, 2013; also: series mostly up to about 57 µM; nearly all actives have a fitted effect of over 65% in size
BAZ2B inh: qHTS Assay for Inhibitors of BAZ2B | Bromodomain adjacent to zinc finger domain protein 2B (Homo sapiens), Q9UIF8 | AlphaScreen BAZ2B-H3K14Ac peptide displacement | Potency, µM (series often up to 114 µM), most hits filed as inhibitors | hit rate 4.4% among 360,000 | AID 504333, 2011; also: nearly all actives have a fitted effect of over 60% in size
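AlphaScreen displacement: compounds (up to 110uM) incubated 30 min at room temperature with a preformed 50 nM BAZ2B/50 nM biotinylated H3K14Ac peptide complex in PBS pH 7.4 with Tween-20. Donor and acceptor beads at 10 ug/mL final added, 20 min light-protected before reading.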
HP1b binding inh: HTS for Inhibitors of HP1-beta Chromodomain Interactions with Methylated Histone Tails; AlphaScreen HP1-beta / biotin-H3K9me3 peptide binding; Potency, µM (series often up to 114 µM), actives largely listed as inhibitors; hit rate 0.56% among 390,000; also: nearly all actives have a fitted effect of over 70% in size
Target sequence (P83916 whole entry, looked up): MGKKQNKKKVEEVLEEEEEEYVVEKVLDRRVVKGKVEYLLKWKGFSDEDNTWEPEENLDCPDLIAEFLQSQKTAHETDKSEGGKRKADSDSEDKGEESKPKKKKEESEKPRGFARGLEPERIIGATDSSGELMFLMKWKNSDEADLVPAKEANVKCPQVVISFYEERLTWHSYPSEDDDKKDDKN
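AlphaScreen: HP1-beta (50 nM) preformed 30 min with biotin-H3(1-18)K9me3 peptide (50 nM) in PBS pH 7.4, 0.01% Tween-20. Compound added for 30 min at RT, then streptavidin donor/nickel chelate acceptor beads (10 ug/mL) for 30 min.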
VDR inh: Inhibitors of the vitamin D receptor (VDR): qHTS | hit rate 0.93% among 400,000 | Vitamin D3 receptor (Homo sapiens), P11473 | Potency, µM, usual class: inhibitors | VDR-SRC2-3 peptide fluorescence polarization, 2 h
Target sequence (P11473 whole entry, looked up): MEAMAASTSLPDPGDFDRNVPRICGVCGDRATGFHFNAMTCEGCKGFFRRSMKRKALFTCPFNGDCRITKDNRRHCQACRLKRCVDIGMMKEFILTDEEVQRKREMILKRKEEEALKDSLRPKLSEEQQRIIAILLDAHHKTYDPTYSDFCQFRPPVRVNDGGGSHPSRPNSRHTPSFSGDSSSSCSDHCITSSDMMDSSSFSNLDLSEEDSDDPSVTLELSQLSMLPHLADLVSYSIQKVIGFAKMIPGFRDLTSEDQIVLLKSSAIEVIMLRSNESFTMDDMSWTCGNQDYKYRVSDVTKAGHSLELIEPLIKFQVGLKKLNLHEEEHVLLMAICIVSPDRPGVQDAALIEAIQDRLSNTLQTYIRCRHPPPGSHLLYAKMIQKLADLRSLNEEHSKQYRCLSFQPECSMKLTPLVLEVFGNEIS
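Signal is fluorescence polarization, reporting how far test compounds block the interaction of VDR with the SRC2-3 coregulator peptide after a 2 h room-temperature incubation.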
L3MBTL1 block: qHTS Assay for the Inhibitors of L3MBTL1; Lethal(3)malignant brain tumor-like protein 1 (Homo sapiens), Q9Y468; AlphaScreen L3MBTL1–H3K9me1 peptide binding; Potency, µM (top dose mostly 57.1 µM), hits mostly inhibitors; hit rate 0.66% among 230,000; also: nearly all actives have a fitted effect of over 60% in size
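AlphaScreen assay: L3MBTL1 (50 nM final) was preincubated 30 min at room temperature with biotinylated H3(1-15)K9me1 peptide (75 nM final), then 30 min with library compounds; streptavidin donor and nickel chelate acceptor beads (10 ug/mL final) added, 30 min dark.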
JMJD2A Tudor inh: qHTS Assay for Inhibitors of JMJD2A-Tudor Domain; AlphaScreen JMJD2A-Tudor / H3K4me3 peptide binding; Potency, µM (series often up to 114 µM), most hits filed as inhibitors; hit rate 4.4% among 390,000; AID 504339, 2011; also: nearly all actives have a fitted effect of over 50% in size
A number is an active result; . = inactive; ? = inconclusive; / = no result shown; ! = not active in a repeat; [ ] = another dose, or the depositor's remark. Calls follow the shape of the dose curve; as a rule, active = well fitted curve in the direction sought with a large enough effect; inconclusive = small, poorly fitted or top-dose-only effect, or another doubt; inactive = no such curve, though single readings can be large; an effect the other way counts as inactive or inconclusive.

SMILES	PLK1 PBD inh	BAZ2B inh	HP1b binding inh	VDR inh	L3MBTL1 block	JMJD2A Tudor inh
COc1ccccc1Nc1nc(N)nc(CN2CCOCC2)n1	.	56µM	.	.	.	.
COC(=O)c1ccc(NC(=O)CCn2cccn2)cc1	/	.	.	.	/	.
Oc1c(C2=NCCNC(C(F)(F)F)=C2)ccc2ccccc12	.	25µM	?	.	.	50µM
CCOC(=O)c1c(C)c(C(=O)NCc2ccco2)c(C)n1CC	.	.	.	.	/	.
Cn1c(N)c(C(=O)COC(=O)Cc2ccc(F)cc2)c(=O)n(C)c1=O	.	.	.	.	.	.
N#Cc1c(N)sc(=S)c2c1CCCCC2	21.2µM	50.1µM	.	?	?	44.7µM
CN(Cc1ccccc1)C(=S)Nc1cccnc1	21.2µM	.	.	.	/	56.2µM
Cc1ccc(/C=N/NC(=O)c2nnn(-c3nonc3N)c2-c2ccc3c(c2)OCO3)s1	.	.	.	.	/	.
Cc1ccc(C(=O)C(C(=O)/C=C/c2ccccc2)=C2SCCCS2)cc1	3.36µM	?	?	.	?	?
O=C1C(C2=NC(c3ccccn3)C3C(=O)N(c4ccc(OC(F)(F)F)cc4)C(=O)C23)=C(O)c2ccccc21 (stereo not drawn)	.	.	.	.	.	.
CC(C)C1Cc2c(sc3c2c(=O)n(-c2ccccc2)c2n[nH]c(=S)n32)CO1 (stereo not drawn)	.	.	.	.	/	20µM
CCn1c(=O)[nH]c2ccccc21	/	/	/	.	/	/
COc1cccc(Oc2nc3c(c(=O)n(Cc4ccccc4Cl)c(=O)n3C)n2C)c1	/	.	.	.	/	.
COc1cc(C(CCN2CCCC(C)C2)c2c(OC)cc(OC)c3c2OC(=O)CC3c2ccc(N(C)C)cc2)cc(OC)c1OC (stereo not drawn)	.	14.1µM	?	.	/	15.8µM
c1ccc(N2CCN(Cc3nc4ccccc4[nH]3)CC2)nc1	.	.	.	.	/	.
Cc1cccn2c(=O)c3cc(C(=O)NC4CCCC4)c(=N)n(Cc4ccc(F)cc4)c3nc12	.	.	.	.	/	.
O=C(CSc1nnnn1Cc1ccccc1)N1CCN(c2ccccc2)CC1	.	.	.	.	.	89.1µM
O=C(CSc1ccccc1C(=O)NCc1ccccc1)NC1CCCCCCC1	.	.	.	.	.	89µM
CCCCOc1ccccc1NC(=O)CC1Sc2ccccc2NC1=O (stereo not drawn)	/	.	.	.	/	.
COc1ccc(CCNc2nc(-c3ccccn3)cs2)cc1OC	.	22µM	.	.	/	?
COc1ccc(S(=O)(=O)n2c([N+](=O)[O-])cnc2C)cc1OC	.	79µM	.	.	.	?
COc1ccccc1/C=C/c1nc2ccccc2n1C(C)C	/	.	.	.	/	.
O=S(=O)(c1ccccc1)C(/C=N\O)/C=C/c1ccccc1 (stereo not drawn)	2.99µM	.	.	.	.	?
COc1ccc(N=Nc2ccc3ccccc3c2)c(O)c1	.	5.62µM	3.16µM	.	?	10µM
Cc1ccc2nc(-c3ccc(NS(=O)(=O)c4ccccc4)cc3)sc2c1	.	.	.	.	.	.
SMILES	PLK1 PBD inh	BAZ2B inh	HP1b binding inh	VDR inh	L3MBTL1 block	JMJD2A Tudor inh
O=C(CCN1Cc2ccccc2C1)c1ccc2c(c1)OCCO2	23.8µM	.	.	.	.	?
O=S1(=O)C2CC3C=CC2(O3)C(O)C(Cc2ccccc2)N1Cc1cccc(F)c1 (stereo not drawn)	/	/	.	.	/	.
CCC(=O)NC(=S)Nc1ccccc1OC	24µM	.	?	.	.	.[11.4 µM]
CC(=O)C(/C=N/c1cc(-c2ccc(C)cc2)nn1-c1ccccc1)=C(\C)O	.	.	.	.	.	.
COc1cccc(NC(=O)c2cc(-c3ccc(C)o3)nc3ccccc23)c1	.	?	.	?	/	56.2µM
CCOC(=O)c1cc(C#N)c(SCC(=O)O)[nH]c1=O	.	?	.	.	.	31.6µM
CC(=O)NN1C(=O)/C(=C/c2ccc(C(C)C)cc2)SC1=S	.	45µM	?	.	.	.
Cc1cnc(C(=O)OCc2nc3ccsc3c(=O)[nH]2)cn1	.	50µM	.	.	?	56µM
CCOC(=O)c1ccc(CN(Cc2ccc(F)cc2)S(=O)(=O)c2ccc(F)c(C(=O)Nc3cc(Cl)ccc3OC)c2)cc1	/	.	.	.	/	.
Cc1ccc(SCc2nc(-c3ccc(C(=O)NCc4ccc(Cl)cc4)cc3)oc2C)cc1	/	.	.	.	/	.
Cc1cc(=O)[nH]c(N/N=C/c2ccccc2Cl)n1	.	.	.	.	/	79.4µM
CCOC(=O)c1cnc(-c2ccccc2)nc1Oc1ccc(Cl)cc1	.	.	.	.	.	.
CCOC(=O)C1CCCN(CC(O)COc2ccc(OC)cc2C(C)(C)C)C1 (stereo not drawn)	.	50.1µM	7.94µM	.	.	?
NC1=NC(=O)C2(COC(c3cccnc3)OC2)S1 (stereo not drawn)	34µM	.	.	?	.	?
O=C(NCc1ccc(Cl)cc1)C1CCN(C(=O)Cc2ccccc2)CC1	.	50.1µM	.	.	/	.
CCOC(=O)c1sc(N2C(=O)C(O)=C(C(=O)c3ccco3)C2c2ccc([N+](=O)[O-])cc2)nc1C (stereo not drawn)	30µM	/	.	89µM	/	?
CN1CCc2c1nc1ccccc1c2N (tested in a mixture with another compound)	.	.	.	.	/	.
O=C1c2ccccc2C(=O)c2c1ccc1c(=O)n(C3CCCCC3)[nH]c21	.	50µM	.	.	.	25µM
Nn1c(Cc2ccc(F)cc2)n[nH]c1=S	19µM	/	.	.	.	4.5µM
Cc1ccc2nc3c(c(N)c2c1)CCN3C	.	79µM	35µM	.	/	25µM
CCCN1C(=O)/C(=C2\SC(=S)N(c3c(C)n(C)n(-c4ccccc4)c3=O)C2=O)c2ccccc21	.	.	.	.	/	.
Cc1ccc(Cl)cc1N1CCN(C(=O)CCCn2c(=O)[nH]c3ccc(Br)cc3c2=O)CC1	/	.	.	.	/	.
COc1ccccc1CN1CCCC2(CCN(C(=O)c3cccn3C)CC2)C1	/	/	/	.	/	/
Clc1ccc(-c2ccc(-c3nn4c(-c5ccco5)nnc4s3)o2)cc1	?	/	.	.	/	?
COc1ccc(Cc2nnc(N/N=C/c3ccc(O)cc3)[nH]c2=O)cc1OC	.	7.08µM	.	.	17.8µM	25.1µM
O=C(O)c1ccc(/C=N\Nc2ccc(S(=O)(=O)N3CCOCC3)cc2[N+](=O)[O-])cc1	.	?	.	.	.	?
O=C(c1cc(-c2ccccc2)n[nH]1)N1CCc2c([nH]c3ccccc23)C1c1ccccn1 (stereo not drawn)	.	.	.	.	?	?
